# Data published in PubChem BioAssay AID1508601 (ICCB-Longwood Screening Facility, Harvard Medical School, 2020).
# Out of some 5,700 compounds screened, about 85 (1%) were called active. This is one part of a sample in which actives are shown more often than they occur. Cut-off read from the data, not from the text of the source: active = p53-positive nuclei above about 36% (passing the limit was not always enough); inactive = the rest.
# Experiments:
# [1] = nuclear p53 accumulation, HPV+ cells – imaging, p53-positive nuclei imaging, 24 h, 48 h (AID 1508601); conditions: 24/48 h
# [2] = target: Cellular tumor antigen p53 (Homo sapiens) (UniProt P04637); assay: as above; conditions: 24/48 h, stronger effect = higher value
# Chain of Cellular tumor antigen p53 (Homo sapiens) (P04637 whole entry, looked up): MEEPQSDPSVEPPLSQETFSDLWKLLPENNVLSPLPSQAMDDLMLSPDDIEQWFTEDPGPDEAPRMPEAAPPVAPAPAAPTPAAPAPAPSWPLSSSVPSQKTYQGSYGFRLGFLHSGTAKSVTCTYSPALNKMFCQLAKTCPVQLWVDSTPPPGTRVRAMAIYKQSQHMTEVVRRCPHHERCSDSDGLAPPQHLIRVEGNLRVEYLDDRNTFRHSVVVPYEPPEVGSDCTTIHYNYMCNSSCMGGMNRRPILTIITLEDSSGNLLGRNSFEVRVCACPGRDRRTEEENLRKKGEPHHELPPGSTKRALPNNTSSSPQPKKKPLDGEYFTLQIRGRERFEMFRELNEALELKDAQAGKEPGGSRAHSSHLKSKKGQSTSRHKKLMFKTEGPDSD
# [3] = measured here: cell number at 24 h, concentration not given here
# [4] = measured here: cell number at 48 h, concentration not given here
# [5] = measured here: p53 positive nuclei at 24 h, concentration not given here
structure (smiles),measurement,setting,value
CC1OC(O[C@H]2CC[C@@]3(C)[C@@H](CC[C@@H]4[C@H]3CC[C@]3(C)[C@@H](C5=CC(=O)OC5)CC[C@]43O)C2)CC(O)C1O (stereo partly drawn),"nuclei count, normalised","[1]; measured here: cell number at 24 h, Library stock concentration: 500 nM",65.6%
same,"nuclei count, normalised","[1]; measured here: cell number at 24 h, Library stock concentration: 1.5 uM",57.4%
same,"nuclei count, normalised","[1]; measured here: cell number at 24 h, Library stock concentration: 4.6 uM",53%
same,"nuclei count, normalised","[1]; measured here: cell number at 24 h, Library stock concentration: 13.7 uM",48.6%
same,"nuclei count, normalised","[1]; measured here: cell number at 24 h, Library stock concentration: 41 uM",45.4%
same,"nuclei count, normalised","[1]; measured here: cell number at 24 h, Library stock concentration: 123 uM",41.8%
same,"nuclei count, normalised","[1]; measured here: cell number at 24 h, Library stock concentration: 370 uM",40.1%
same,"nuclei count, normalised","[1]; measured here: cell number at 24 h, Library stock concentration: 1.111 mM",41.7%
same,"nuclei count, normalised","[1]; measured here: cell number at 24 h, Library stock concentration: 3.333 mM",42.7%
same,"nuclei count, normalised","[1]; measured here: cell number at 24 h, Library stock concentration: 10 mM",42.7%
same,"nuclei count, normalised","[1]; measured here: cell number at 48 h, Library stock concentration: 500 nM",46.8%
same,"nuclei count, normalised","[1]; measured here: cell number at 48 h, Library stock concentration: 1.5 uM",37.2%
same,"nuclei count, normalised","[1]; measured here: cell number at 48 h, Library stock concentration: 4.6 uM",33.8%
same,"nuclei count, normalised","[1]; measured here: cell number at 48 h, Library stock concentration: 13.7 uM",32.8%
same,"nuclei count, normalised","[1]; measured here: cell number at 48 h, Library stock concentration: 41 uM",29.8%
same,"nuclei count, normalised","[1]; measured here: cell number at 48 h, Library stock concentration: 123 uM",30.1%
same,"nuclei count, normalised","[1]; measured here: cell number at 48 h, Library stock concentration: 370 uM",27.4%
same,"nuclei count, normalised","[1]; measured here: cell number at 48 h, Library stock concentration: 1.111 mM",28.3%
same,"nuclei count, normalised","[1]; measured here: cell number at 48 h, Library stock concentration: 3.333 mM",30.1%
same,"nuclei count, normalised","[1]; measured here: cell number at 48 h, Library stock concentration: 10 mM",29%
same,"p53-positive nuclei, normalised",[2]; Library stock concentration: 500 nM,1.14% (inactive)
same,"p53-positive nuclei, normalised",[2]; Library stock concentration: 1.5 uM,2.17% (inactive)
same,"p53-positive nuclei, normalised",[2]; Library stock concentration: 4.6 uM,5.96% (inactive)
same,"p53-positive nuclei, normalised",[2]; Library stock concentration: 13.7 uM,13.9% (inactive)
same,"p53-positive nuclei, normalised",[2]; Library stock concentration: 41 uM,17.9% (inactive)
same,"p53-positive nuclei, normalised",[2]; Library stock concentration: 123 uM,17.3% (inactive)
same,"p53-positive nuclei, normalised",[2]; Library stock concentration: 370 uM,15.8% (inactive)
same,"p53-positive nuclei, normalised",[2]; Library stock concentration: 1.111 mM,18.6% (inactive)
same,"p53-positive nuclei, normalised",[2]; Library stock concentration: 3.333 mM,15.3% (inactive)
same,"p53-positive nuclei, normalised",[2]; Library stock concentration: 10 mM,14% (inactive)
same,"p53-positive nuclei, normalised","[2]; measured here: p53 positive nuclei at 24 h, Library stock concentration: 500 nM",0.0832%
same,"p53-positive nuclei, normalised","[2]; measured here: p53 positive nuclei at 24 h, Library stock concentration: 1.5 uM",0.441%
same,"p53-positive nuclei, normalised","[2]; measured here: p53 positive nuclei at 24 h, Library stock concentration: 4.6 uM",2.38%
same,"p53-positive nuclei, normalised","[2]; measured here: p53 positive nuclei at 24 h, Library stock concentration: 13.7 uM",2.28%
same,"p53-positive nuclei, normalised","[2]; measured here: p53 positive nuclei at 24 h, Library stock concentration: 41 uM",1.13%
same,"p53-positive nuclei, normalised","[2]; measured here: p53 positive nuclei at 24 h, Library stock concentration: 123 uM",0.939%
same,"p53-positive nuclei, normalised","[2]; measured here: p53 positive nuclei at 24 h, Library stock concentration: 370 uM",1.03%
same,"p53-positive nuclei, normalised","[2]; measured here: p53 positive nuclei at 24 h, Library stock concentration: 1.111 mM",1.24%
same,"p53-positive nuclei, normalised","[2]; measured here: p53 positive nuclei at 24 h, Library stock concentration: 3.333 mM",1.62%
same,"p53-positive nuclei, normalised","[2]; measured here: p53 positive nuclei at 24 h, Library stock concentration: 10 mM",0.952%
O=c1c2cc(F)ccc2ncn1Cc1cn2ccccc2n1,"nuclei count, normalised",[1]; [3],98.7%
same,"nuclei count, normalised",[1]; [4],106%
same,"p53-positive nuclei, normalised",[2]; concentration not given here,-0.262% (inactive)
same,"p53-positive nuclei, normalised",[2]; [5],-0.23%
CCCCC/C=C\C/C=C\C/C=C\C/C=C\CCCC(=O)NC,"nuclei count, normalised",[1]; [3],104%
same,"nuclei count, normalised",[1]; [4],99.6%
same,"p53-positive nuclei, normalised",[2]; concentration not given here,0.0321% (inactive)
same,"p53-positive nuclei, normalised",[2]; [5],-0.0963%
